The text below walks through data of PubChem BioAssay (Tox21).

Results filed as inconclusive are left out. Values without a mark were called inactive. Activity calls are given as the source filed them. Unless noted, calls follow the shape of the dose curve; as a rule, active = well fitted curve in the direction sought with a large enough effect in the repeat runs; inconclusive = weak or mixed curves; inactive = no such curve, though single readings can be large; an effect the other way counts as inactive or inconclusive.

Test [1] is described as follows: qHTS assay to identify small molecule agonists of the RXR signaling pathway - cell viability counter screen (AID 1159529). Also: series mostly up to about 77 µM; nearly all actives have a fitted effect of over 50% in size. The procedure, abridged: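 Luminescence from CellTiter-Glo (30 min, RT) measured viability in the same wells as the beta-lactamase reporter readout. Cells: GeneBLAzer RXR-alpha HEK 293T, 2% charcoal-stripped FBS. Compound exposure 16 hr, 37 C.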
For orientation: Quantitative high-throughput screening tests each substance at several concentrations.

Test [2] in a line: qHTS assay to identify small molecule antagonists of the retinoid acid receptor (RAR) signaling pathway - cell viability counter screen (AID 1159551). Also: nearly all actives have a fitted effect of over 35% in size. The procedure, abridged:
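Cytotoxicity counter screen in C3RL4 cells: 6 h compound exposure with 1 uM retinol (final), viability from cellular ATP by luminescence.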

Test [3] is described as follows: qHTS assay to identify small molecule antagonists of the retinoic acid receptor (RAR) signaling pathway (AID 1159552; also: nearly all actives have a fitted effect of over 50% in size). The gist of the method: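 Luminescence from a RARE luciferase reporter in C3RL4 cells served as read-out. Cells received compounds together with 1 uM final retinol and incubated 6 hr at 37 C before detection reagent was added for 30 min at room temperature.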

Test [4] can be described thus: qHTS assay to identify small molecule agonists of the retinoic acid receptor (RAR) signaling pathway (AID 1159553). Also: potency is read from the fitted curve at half-maximal effect. The procedure, abridged:
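Agonist activity was scored in C3RL4 cells bearing a retinoic acid response element luciferase construct. Cells were treated with compounds for 6 hr at 37 C, and luciferase signal was measured as luminescence.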

Test [5] is described as follows: qHTS assay to identify small molecule antagonists of the estrogen related receptor (ERR) signaling pathway from Tox21 library - cell viability counter screen (AID 1224834). Also: nearly all actives have a fitted effect of over 30% in size. The gist of the method:
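Cytotoxicity of test substances is gauged in the same ERR cells used for the antagonist screen, after 17.5 h of compound treatment at 37 C, by CellTiter-Fluor fluorescence measured after 30 min.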

The target in test [6] is Luciferin 4-monooxygenase (Photinus pyralis) (UniProt P08659). Nature of the test: qHTS assay to identify small molecule inhibitors of firefly luciferase (AID 1224835). Also: nearly all actives have a fitted effect of over 25% in size. Also: potency is read from the fitted curve at half-maximal effect. The gist of the method:
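Biochemical qHTS: compounds run as interplate titrations against purified firefly enzyme, with D-luciferin and ATP each at its KM concentration. Light output recorded by CCD imaging.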

Test [7] in a line: qHTS assay to identify small molecule agonists of the constitutive androstane receptor (CAR) signaling pathway - cell viability counter screen (AID 1224836). Also: series mostly up to about 92 µM; nearly all actives have a fitted effect of over 45% in size. The gist of the method:
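Viability read-out: CellTiter-Fluor fluorescence after 23 h compound exposure at 37 C/5% CO2 in double-stable HepG2-CYP2B6-hCAR cells, with PK11195 present at 0.75 uM final; compounds tested in 15-point titration.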

Test [8] in a line: qHTS assay to identify small molecule antagonists of the constitutive androstane receptor (CAR) signaling pathway - cell viability counter screen (AID 1224837). Also: series mostly up to about 92 µM; nearly all actives have a fitted effect of over 45% in size. The procedure, abridged:
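Multiplexed cytotoxicity read-out for the CAR antagonist screen: double-stable HepG2-CYP2B6-hCAR cells co-treated with 50 nM CITCO (final) and compound over 15 concentrations, incubated 23 hr, then assessed by CellTiter-Fluor fluorescence.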

Test [9] addresses Nuclear receptor subfamily 1 group I member 3 (Homo sapiens) (UniProt Q14994). Nature of the test: qHTS assay to identify small molecule antagonists of the constitutive androstane receptor (CAR) signaling pathway (AID 1224838). Also: nearly all actives have a fitted effect of over 40% in size. The gist of the method: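 Compounds were titrated across 15 concentrations onto HepG2 cells double-stably expressing hCAR and a CYP2B6-2.2kb reporter, together with 50 nM CITCO (final). After 24 h at 37 C, luciferase activity was measured by luminescence.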

Test [10] can be described thus: qHTS assay to identify small molecule antagonists of the estrogen related receptor signaling pathway with the pleiotropic PPARgamma coactivator (PGC) from Tox21 10K library - cell viability counter screen (AID 1224840; active = well fitted cell-killing curve with a large enough effect in the repeat runs, not every such curve was filed as active; also: nearly all actives have a fitted effect of over 40% in size). The gist of the method: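 Step one, plate 2,000 PGC/ERR cells per well; step two, incubate 6 h at 37 C/5% CO2; step three, pin-transfer compounds; step four, incubate 17.5 h; step five, add CellTiter-Fluor and read fluorescence after 30 min.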

Test [11] addresses Nuclear receptor subfamily 1 group I member 3 (Homo sapiens) (UniProt Q14994). Nature of the test: qHTS assay to identify small molecule agonists of the constitutive androstane receptor (CAR) signaling pathway (AID 1224839). Also: nearly all actives have a fitted effect of over 15% in size. Also: potency is read from the fitted curve at half-maximal effect. The gist of the method:
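Luminescence read-out (ONE-Glo, 30 min, room temperature) from double-stable HepG2-CYP2B6-hCAR cells exposed 24 h to 15-point compound series in presence of 0.75 uM PK11195 final.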

Test [12] can be described thus: qHTS assay to identify small molecule antagonists of the estrogen related receptor signaling pathway with the pleiotropic PPARgamma coactivator (PGC) from Tox21 10K library (AID 1224841; call rule not given here; also: series mostly up to about 92 µM; actives are mostly falling curves and most rising ones were filed inactive; nearly all actives have a fitted effect of over 50% in size). The procedure, abridged:
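Antagonism in this quantitative HTS is taken from loss of luciferase signal in PGC/ERR cells. Cells (2,000/well) are treated with compounds in DMSO after a 6 h settling period and read by One-Glo luminescence after 18 h.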

The nature of test [13]: qHTS assay to identify small molecule agonists of the estrogen related receptor signaling pathway with the pleiotropic PPARgamma coactivator (PGC) from Tox21 10K library (AID 1224842). Also: nearly all actives have a fitted effect of over 15% in size. The procedure, abridged: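 PGC/ERR reporter cell line, 2,000 cells per well, incubated 6 h at 37 C before 23 nL compound in DMSO was added. After 18 h at 37 C, One-Glo luminescence read following 30 min at room temperature.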

Test [14] in a line: qHTS assay to identify small molecule antagonists of the estrogen related receptor (ERR) signaling pathway - cell viability counter screen (AID 1224818).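 Also: series mostly up to about 46 µM; viability measured after 17.5 h of compound exposure.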 The gist of the method:
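Cells carrying the ERR pathway reporter were seeded and incubated for 6 hours before compound addition. After a 17.5-hour exposure at 37 C, live-cell protease activity was measured by CellTiter-Fluor fluorescence following 30 minutes of incubation.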

A short description of test [15]: qHTS assay to identify small molecule antagonists of the estrogen related receptor signaling pathway with the pleiotropic PPARgamma coactivator (PGC) cell viability counter screen (AID 1224822; also: series mostly up to about 46 µM). The procedure, abridged:
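Seed PGC/ERR cells (2,000/well); incubate 6 h at 37 C/5% CO2; pin-transfer compounds in DMSO; incubate 17.5 h at 37 C; add CellTiter-Fluor; after 30 min read fluorescence.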

Chain of Luciferin 4-monooxygenase (Photinus pyralis) (P08659 whole entry, looked up): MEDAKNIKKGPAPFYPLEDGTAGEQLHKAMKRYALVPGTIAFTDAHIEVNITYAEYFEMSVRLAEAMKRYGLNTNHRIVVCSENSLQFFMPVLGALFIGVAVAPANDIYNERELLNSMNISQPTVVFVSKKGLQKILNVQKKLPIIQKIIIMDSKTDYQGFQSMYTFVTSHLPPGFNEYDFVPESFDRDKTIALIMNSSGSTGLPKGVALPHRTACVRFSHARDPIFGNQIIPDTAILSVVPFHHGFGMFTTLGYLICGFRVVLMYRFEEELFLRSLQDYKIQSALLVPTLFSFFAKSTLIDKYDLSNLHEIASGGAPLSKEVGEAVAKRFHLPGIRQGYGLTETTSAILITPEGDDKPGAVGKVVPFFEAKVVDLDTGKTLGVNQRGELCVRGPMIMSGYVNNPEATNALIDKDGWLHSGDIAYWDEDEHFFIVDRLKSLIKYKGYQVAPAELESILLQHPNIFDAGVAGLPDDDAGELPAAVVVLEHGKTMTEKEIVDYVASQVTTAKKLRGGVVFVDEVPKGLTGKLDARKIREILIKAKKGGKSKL
Chain of Nuclear receptor subfamily 1 group I member 3 (Homo sapiens) (Q14994 whole entry, looked up): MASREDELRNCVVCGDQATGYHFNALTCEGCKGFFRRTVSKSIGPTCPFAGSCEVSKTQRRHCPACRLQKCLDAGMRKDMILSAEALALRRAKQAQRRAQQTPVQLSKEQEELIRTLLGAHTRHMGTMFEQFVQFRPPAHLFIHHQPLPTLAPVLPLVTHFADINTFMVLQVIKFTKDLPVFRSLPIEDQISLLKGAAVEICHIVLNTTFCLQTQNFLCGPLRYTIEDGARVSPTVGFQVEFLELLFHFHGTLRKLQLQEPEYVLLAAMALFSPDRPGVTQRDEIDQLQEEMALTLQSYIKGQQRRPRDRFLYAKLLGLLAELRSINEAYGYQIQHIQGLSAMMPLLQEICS

Turning to `O=C(O)CCc1nc2ccccc2[nH]1`, the Potency result in test [1], in test [4], in [5], in test [6], in [7] and in [8] was “inactive” each time. The Potency result in [9] and in test [10] was “inactive” in each case. Further, the compound was called inactive in [2] and in test [3].

Turning to `CCOc1ccc2c(c1)C(C)CC(C)(C)N2` (centres undefined), the Potency entry in test [1], in test [5], in [7], in test [8], in test [9] and in [10] was “inactive” throughout. Also, the compound was called inactive in test [2] and in [3]. The figures for the Potency in test [4], in [6] and in test [11] were 54.5 µM (active), 31.7 µM (active) and 27.3 µM (active), respectively.

`CCCC(=O)OCCC(C)C`: the Potency result in test [1], in test [4], in [5], in [6], in test [7] and in test [8] was “inactive” in each case. Also, the Potency result in test [10] is “inactive”. Besides, the compound was called inactive in test [2] and in test [3].

With `N#Cc1ccc(CC(=O)c2cccc(C(F)(F)F)c2)cc1`, the Potency result in test [1], in test [4], in test [5], in test [6], in [7] and in test [8] was “inactive” throughout. Further, the Potency result in test [9] and in test [10] was “inactive” each time. Besides, the compound was classed as inactive in test [2] and in [3].

As to `CC(C(=O)O)c1ccc(/C=C2\CCCCC2=O)cc1` (centres undefined), the Potency entry in test [1], in [5], in test [7], in test [8], in test [9] and in [10] was “inactive” throughout. Moreover, the compound was called inactive in test [2] and in test [3]. In addition, the Potency in test [4] was 15 µM (active); in [6], 30.9 µM (active); in [11] it was 26.6 µM (active).

In the case of `CCCCCCCCCCCC(=O)OCC`, the Potency entry in test [1], in [4], in test [5], in test [6], in [7] and in test [8] was “inactive” each time. The Potency result in test [10] was “inactive”. For the same compound, the result in [2] and in test [3] was inactive.

Take `COc1cc(CNC(=O)CCCC/C=C/C(C)C)ccc1O`: the Potency result in test [1], in [5], in test [6], in test [7], in test [8] and in test [9] was “inactive” each time. Further, the Potency entry in test [10] was “inactive”. The call in [2] and in test [3] was inactive.

In the case of `CCCCCCCCCCCCSCCOCCO`, the Potency entry in [1], in test [4], in test [5], in test [6], in test [7] and in test [8] was “inactive” in each case. Further, the Potency entry in [10], in [12] and in test [13] was “inactive” in each case. In addition, the compound was called inactive in [2] and in [3].

Take `OCCCO`: the Potency entry in test [1], in [5], in test [6], in test [7] and in [8] was “inactive” throughout. The compound was classed as inactive in [2] and in test [3].

Take `NC(=O)c1ccccc1`: the Potency result in test [1], in test [4], in test [5], in test [6], in test [7] and in [8] was “inactive” each time. Moreover, the Potency entry in test [9] and in test [11] was “inactive” throughout. Moreover, the outcome in [2], in test [14] and in [15] was inactive.

With `CCC(CC)C(=O)O`, the Potency entry in test [1], in test [5], in [6], in test [7], in [8] and in [9] was “inactive” in each case. For the same compound, the Potency result in [11] and in test [10] was “inactive” throughout. Besides, the call in [2] and in test [3] was inactive.

With `CCCC(=O)OCc1ccccc1`, the Potency result in test [1], in test [4], in [5], in test [6], in test [7] and in [8] was “inactive” in each case. Besides, the Potency entry in [10], in test [12] and in [13] was “inactive” in each case. In addition, the result in test [2] and in [3] was inactive.

With `CCC1=C(C)CN(C(=O)NCCc2ccc(S(=O)(=O)NC(=O)NC3CCC(C)CC3)cc2)C1=O` (centres undefined), the Potency entry in test [1], in [4], in test [5], in [6], in [7] and in test [8] was “inactive” throughout. Moreover, the Potency result in [10] and in test [12] was “inactive” throughout. Besides, the result in test [2] and in test [3] was inactive.
